From PubChem BioAssay AID435017 (Vanderbilt High Throughput Screening Facility, 2010)
Results with a measured potency or affinity are listed apart. The source made the active and inactive calls.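 The calls were made as follows: active = compounds with a dose-dependent response across tested concentrations; inactive = the rest.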

Target: ATP-sensitive inward rectifier potassium channel 1 (Homo sapiens) (UniProt P48048)
Assay: ROMK inhibition by analog compounds, SAR follow-up, cell-based, thallium flux, analog library (AID 435017)
Details: Tet-inducible ROMK, thallium flux fluorescence; series mostly up to 10 µM

Chain of ATP-sensitive inward rectifier potassium channel 1 (Homo sapiens) (P48048 whole entry, looked up): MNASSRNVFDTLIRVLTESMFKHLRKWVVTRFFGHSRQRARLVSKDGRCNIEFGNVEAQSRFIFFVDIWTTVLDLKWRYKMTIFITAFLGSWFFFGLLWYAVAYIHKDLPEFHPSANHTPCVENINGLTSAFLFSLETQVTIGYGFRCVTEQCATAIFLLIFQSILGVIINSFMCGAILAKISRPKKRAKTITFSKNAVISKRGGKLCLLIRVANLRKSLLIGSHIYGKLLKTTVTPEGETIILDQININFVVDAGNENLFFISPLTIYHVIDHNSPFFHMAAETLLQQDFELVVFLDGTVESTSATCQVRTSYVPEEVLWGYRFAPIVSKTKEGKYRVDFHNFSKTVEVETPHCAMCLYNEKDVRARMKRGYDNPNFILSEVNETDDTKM

outcome, inactive:
O=C(Nc1ccc([N+](=O)[O-])cc1)N1CCOCCOCCN(C(=O)Nc2ccc([N+](=O)[O-])cc2)CCOCC1
O=[N+]([O-])c1ccc2nc(COCc3nc4ccccc4[nH]3)[nH]c2c1
O=C(c1ccc([N+](=O)[O-])cc1)N1CCOCCOCCN(C(=O)c2ccc([N+](=O)[O-])cc2)CCOCC1
CS(=O)(=O)c1ccc(CN2CCOCCOCCN(Cc3ccc(S(C)(=O)=O)cc3)CCOCC2)cc1
O=S(=O)(c1ccc(CN2CCOCCOCCN(Cc3ccc(S(=O)(=O)C(F)(F)F)cc3)CCOCC2)cc1)C(F)(F)F
O=[N+]([O-])c1cccc(CN2CCOCCOCCN(Cc3cccc([N+](=O)[O-])c3)CCOCC2)c1
CN(C)S(=O)(=O)c1ccc2nc(COCc3nc4ccc(S(=O)(=O)N(C)C)cc4[nH]3)[nH]c2c1
O=[N+]([O-])c1ccc(CN2CCOCCOCCN(Cc3ccc([N+](=O)[O-])cc3[N+](=O)[O-])CCOCC2)c([N+](=O)[O-])c1
Fc1ccc(CN2CCOCCOCCN(Cc3ccc(F)c(F)c3)CCOCC2)cc1F
c1ccc2[nH]c(COCc3nc4ccccc4[nH]3)nc2c1
O=[N+]([O-])c1ccc(S(=O)(=O)N2CCOCCOCCN(S(=O)(=O)c3ccc([N+](=O)[O-])cc3)CCOCC2)cc1
Fc1ccc2nc(COCc3nc4ccc(F)cc4[nH]3)[nH]c2c1
COCCN(CCOC)Cc1ccc([N+](=O)[O-])cc1
O=[N+]([O-])c1ccc(CN2CCOCCOCCN(Cc3ccc([N+](=O)[O-])cc3Cl)CCOCC2)c(Cl)c1
